Hit rate of the full screen: of about 2,300 compounds, about 20 (0.9%) were called active.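 Rule for the calls: active = mean percent activation across replicates above the counterscreen hit cutoff of 9.17%; inactive = the rest.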 This excerpt belongs to a sample that is enriched for actives.
molecular target: Glucose-dependent insulinotropic receptor (Homo sapiens) (UniProt Q8TDV5); experiment: GPR119 activators in beta-arrestin cells, confirmation, counter-screen for GPR151 activator project, cell-based, PathHunter beta-arrestin, luminescence, set 2 (AID 1508607); settings: 90 min, at 11.2 µM, stronger effect = higher value;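 note: 0% = median of sample wells and 100% = wells given EA reagent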
Sequence (Q8TDV5 whole entry, looked up): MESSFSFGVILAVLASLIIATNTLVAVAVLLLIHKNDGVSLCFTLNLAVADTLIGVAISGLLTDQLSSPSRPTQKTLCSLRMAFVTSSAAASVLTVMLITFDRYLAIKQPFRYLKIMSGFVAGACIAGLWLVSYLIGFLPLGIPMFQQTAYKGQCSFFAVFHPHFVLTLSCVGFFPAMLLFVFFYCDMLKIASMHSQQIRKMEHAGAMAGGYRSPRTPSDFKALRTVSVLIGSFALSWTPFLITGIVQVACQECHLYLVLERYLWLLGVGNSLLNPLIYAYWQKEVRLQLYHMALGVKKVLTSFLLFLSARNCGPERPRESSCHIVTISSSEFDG

SMILES | activation
COc1cc(NC(=O)c2onc(C)c2Cl)cc(OC)c1OC | -1.44% (inactive)
Cc1ccc(OC(C)c2nc(-c3ccc(OCC(N)=O)cc3)no2)cc1C (stereo not given) | 8.62% (inactive)
C(=N\Nc1nnnn1-c1cccc2ccccc12)/c1ccc2c(c1)OCO2 | 3.7% (inactive)
CCC(C)NC(=O)c1cc2c(=O)oc3ccccc3c2s1 (stereo not given) | 4.04% (inactive)
COc1ccc(N(C(=O)C(C)Oc2ccccc2)C2C=CS(=O)(=O)C2)c(OC)c1 (stereo not given) | -0.94% (inactive)
O=C(Nc1cc(Cl)ccc1Cl)c1ccccc1O | -0.02% (inactive)
CSc1ccccc1N1C(=O)CC(Sc2ccccc2C(=O)O)C1=O (stereo not given) | 2.04% (inactive)
Cn1cc(SCC(=O)Nc2ccccc2C(F)(F)F)c2ccccc21 | 3.59% (inactive)
CC(C)c1onc(C(=O)NC2CCCCC2)c1[N+](=O)[O-] | -2.5% (inactive)
COc1ccc(C[C@H](N)C(=O)N[C@@H]2[C@@H](CO)OC(n3cnc4c(N(C)C)ncnc43)[C@@H]2O)cc1 (stereo not given in full) | -4.23% (inactive)
COC(=O)C1=C(N)Oc2c(oc(CO)cc2=O)C1c1c(Cl)cccc1Cl (stereo not given) | 0.48% (inactive)
COC(=O)c1c(OCC2CCCCO2)cc(=O)n2c1CCN(Cc1ccsc1)CC2 (stereo not given) | 0.67% (inactive)
CC(C)CC(=O)NCC1CCC2(CCN(Cc3ccccc3F)CC2)O1 (stereo not given) | 2.66% (inactive)
O=C(O)c1ccc(CN(Cc2ccc(Cl)cc2)C(=S)Nc2ccc(Oc3ccccc3)cc2)cc1 | -1.29% (inactive)
CCOC(=O)N1CCN(C(=S)Nc2ccc(C)cc2)CC1 | 2.12% (inactive)
Cc1cc(Nc2ccc3c(c2)OCO3)nc(Nc2ccc(N3CCOCC3)cc2)n1 | 1.65% (inactive)
Cc1cc(OCC(=O)Nc2sc(C)c(C)c2C(N)=O)ccc1Br | 3.41% (inactive)
Cc1ccccc1-n1cc(-c2ccccc2)[nH]c1=S | -4.28% (inactive)
N#CCCN1CCN(c2ccc(F)cc2[N+](=O)[O-])CC1 | 3.88% (inactive)
Cc1ccc(C)c(N2CCN(C(=O)c3ccc(S(=O)(=O)c4ccc(Br)cc4)c([N+](=O)[O-])c3)CC2)c1 | 4.42% (inactive)
CC1CCN(Cc2nnnn2CC(=O)NCC2CCCO2)CC1 (stereo not given) | 4.51% (inactive)
OC(COc1ccc(CNCCc2cscn2)cc1)CN1CCc2ccccc2C1 (stereo not given) | 3.64% (inactive)
O=C(Nc1ccccc1C(F)(F)F)c1cnn2c(C(F)(F)F)cc(-c3ccco3)nc12 | -0.72% (inactive)

SMILES | activation
Cc1ccc(S(=O)(=O)N2CCCC2CNC(=O)C(=O)NC2CCCC2)cc1 (stereo not given) | -1.44% (inactive)
CCC(C)NC(=O)c1ccc(-n2c(=S)[nH]c3ccccc3c2=O)cc1 (stereo not given) | 0% (inactive)
COc1ccc(CCNc2ccnc(Nc3ccc(N4CCOCC4)cc3)n2)cc1 | 10.5% (active)
CC1CC(C)(C)NC(=S)N1CC(=O)N1CCN(Cc2ccc3c(c2)OCO3)CC1 (stereo not given) | -1.14% (inactive)
COc1cccc(C(=O)Nc2ccc(-n3nncc3-c3ccc(OC)c(OC)c3)cc2)c1 | 5.22% (inactive)
O=[N+]([O-])c1c(Cl)cc(O)c2c1C1C=CCC1C(c1ccc(Cl)cc1Cl)N2 (stereo not given) | 5.29% (inactive)
COc1ccc(-c2noc(CCC(=O)Nc3ccc(C)c(C)c3)n2)cc1 | 1.95% (inactive)
Cc1ccc(NC(=O)CN(C)S(=O)(=O)c2ccc(Br)cc2)cc1Cl | 4.66% (inactive)
CCC(Sc1nc(NC2CCCCC2)c2ccccc2n1)C(=O)Nc1ccc2c(c1)OCO2 (stereo not given) | 0.68% (inactive)
COc1ccc(C(=O)NCC2(c3ccccc3)CCCC2)cc1[N+](=O)[O-] | -1.92% (inactive)
O=C(C1CCCN1S(=O)(=O)c1ccc(Cl)cc1)N1CCOCC1 (stereo not given) | 2.3% (inactive)
O=C(CCCn1c(=O)[nH]c2ccccc2c1=O)NC1CCCC1 | -1.75% (inactive)
O=S(=O)(NCCC12CC3CC(CC(C3)C1)C2)c1cccc2nsnc12 | 0.9% (inactive)
COc1ccc(-c2nc3c(=O)n(C)c4ccccc4c3o2)cc1 | -4% (inactive)
C=CCN1C(=O)/C(=C2\SC(N3CCCCC3)=NC2=O)c2cc(Br)ccc21 | 2.45% (inactive)
C=CCNc1nnc(-c2cc3c(CO)cnc(C)c3oc2=O)s1 | -2.69% (inactive)
COc1ccc(C2C(C(=O)OCCc3ccccc3)=C(C)NC3=C2C(=O)CCC3)cc1O (stereo not given) | 3.23% (inactive)
CCCn1cc(SCC(=O)Nc2ccc(OC)cc2OC)c2ccccc21 | 4.73% (inactive)
Cc1cccc(NC(=O)c2c(-c3ccccc3Cl)noc2C)c1C | 0.14% (inactive)
COc1ccc(-c2cc(-c3ccccc3)c(C#N)c(SC3CCCCC3O)n2)cc1 (stereo not given) | 4.49% (inactive)
O=c1oc2ccc3ccccc3c2cc1-c1nnc(Nc2ccc(Oc3ccc4ccccc4c3Cl)c(Cl)c2)s1 | 0.97% (inactive)
CC(C)OCCCNC(=O)CN(c1ccc(OCc2ccccc2)cc1)S(C)(=O)=O | -1.63% (inactive)
Cc1cc(Oc2nc3ccccn3c(=O)c2/C=C(\C#N)C(=O)N2CCCCC2)ccc1Cl | -22.9% (inactive)

SMILES | activation
O=C(c1cccc(S(=O)(=O)N2CCOCC2)c1)N1CCCc2ccccc21 | -5.28% (inactive)
CC(C)CC(NC(=O)C(C)NC(=O)CNC(=O)C(NC=O)C(C)C)C(=O)NC(C)C(=O)NC(C(=O)NC(C(=O)NC(C(=O)NC(Cc1c[nH]c2ccccc12)C(=O)NC(CC(C)C)C(=O)NC(Cc1c[nH]c2ccccc12)C(=O)NC(CC(C)C)C(=O)NC(Cc1c[nH]c2ccccc12)C(=O)NC(CC(C)C)C(=O)NC(Cc1c[nH]c2ccccc12)C(=O)NCCO)C(C)C)C(C)C)C(C)C (stereo not given) | 39.2% (active)
CCC(=O)N1CCN(c2ccc(NC(=O)C(C)(C)C)cc2)CC1 | 0.46% (inactive)
COc1cc(/C=N/NC(=O)CCCC(=O)N/N=C/c2ccc(O)c(OC)c2)ccc1O | -0.52% (inactive)
Cc1csc(CNC(=O)CC2C(=O)NCCN2Cc2ccc(F)cc2Cl)n1 (stereo not given) | 3.99% (inactive)
CC[C@@H](C(=O)C(C)[C@@H](O)[C@H](C)CCc1ccc(C)c(O)c1C(=O)O)C1OC(CC)(C2CC[C@](O)(CC)[C@H](C)O2)C[C@@H]1C (stereo not given in full) | 29.8% (active)
O=C(CNc1ccccc1)N/N=C/c1cc([N+](=O)[O-])ccc1O | -3.89% (inactive)
O=C(COc1ccccc1[N+](=O)[O-])N/N=C/c1ccc(Br)cc1 | 0.11% (inactive)
COc1ccc(NS(=O)(=O)c2ccc(NC(=S)NC(C)=O)cc2)cc1 | 3.81% (inactive)
O=C1CCCN1CCCNc1nc(-c2cccc(Cl)c2)c2c(n1)-c1ccccc1OC2 | -1.27% (inactive)
O=C(CSC1=NC(=O)C(c2ccccc2)C(=O)N1)c1ccccc1 (stereo not given) | -3.69% (inactive)
CCc1ccccc1NC(=O)Cn1nnc(C(=O)OC)c1C(=O)OC | 3.17% (inactive)
Cc1ccc2c(c1)NC(C)(C)c1sn(-c3ccc(C(C)C)cc3)c(=S)c1-2 | 1.46% (inactive)
CCN(CC)S(=O)(=O)c1ccc(-c2csc(=Nc3ccccc3OC)n2CC)cc1 | -1.01% (inactive)
CCC(=O)N1CCN(c2ccc(NC(=O)c3ccco3)cc2)CC1 | 0.71% (inactive)
Fc1ccc(-c2cnc3ccc(NCCCN4CCOCC4)nn23)cc1Cl | 2.09% (inactive)
COc1ccc2nc(N3CCCC(C(=O)NCCCOC(C)C)C3)sc2c1 (stereo not given) | 0.71% (inactive)
Cc1cc2oc3c(c(=O)c2cc1C)C(c1ccc(O)cc1)N(CCCN1CCOCC1)C3=O (stereo not given) | 2.08% (inactive)
COc1ccc(CNC(=O)C(NS(=O)(=O)c2ccc3c(c2)oc(=O)n3C)C(C)C)cc1 (stereo not given) | -0.7% (inactive)
CCCCOc1ccc(C(=O)Nc2c3c(nn2-c2cccc(Cl)c2)CSC3)cc1 | 5.97% (inactive)
CC(=O)c1ccc(N2CCN(C(=O)c3cc4c(C)nc5ccccc5c4o3)CC2)cc1 | 0.66% (inactive)
c1ccc(Oc2nc(NC3CC3)c3ncn(-c4ccsc4)c3n2)cc1 | 10.5% (active)
Cc1nccc2[nH]c(=O)c(C(=O)NC3CCN(Cc4ccccc4)CC3)cc12 | 0.02% (inactive)

SMILES | activation
CC(C)(C)NC(=O)C1CCN(S(=O)(=O)c2ccc(Br)s2)CC1 | 3.94% (inactive)
CCC(CC)C(=O)Nc1nnc(SCC(=O)Nc2cc(C(F)(F)F)ccc2Cl)s1 | 1.93% (inactive)
Cc1cccc(N2CCN(C(=O)c3ccc(S(=O)(=O)c4ccc(F)cc4)c([N+](=O)[O-])c3)C(C)C2)c1 (stereo not given) | 14.7% (active)
N#C/C(=C/c1cc(Cl)ccc1Cl)c1nc2ccccc2c(=O)[nH]1 | -3.12% (inactive)
COc1ccc(S(=O)(=O)CCC(=O)N2CCc3ccccc32)cc1 | 1.93% (inactive)
Cc1ccc(Nc2nc(Cl)nc(N3CCOCC3)n2)cc1Cl | -1.69% (inactive)
CCC(=O)Nc1ccc(NC(=O)CSc2nc3c(c(=O)n(C)c(=O)n3C)n2C)cc1 | -0.37% (inactive)
COc1cc(/C=C/C(=O)c2ccc(F)cc2)cc(OC)c1OC | 0.62% (inactive)
CCc1nnc(NC(=O)CSc2nc3cccnc3n2Cc2ccccc2)s1 | 0.71% (inactive)
Cc1c(C(=O)NCCC2CCCN2C)sc2ncnc(NCc3ccco3)c12 (stereo not given) | 3.32% (inactive)
CN(C)c1ccc(/C=C(\C#N)C(N)=C(C#N)C#N)cc1 | 4.1% (inactive)
CC(=O)c1ccc(NCN2C(=O)C3CC=C(Cl)CC3C2=O)cc1 (stereo not given) | 2.21% (inactive)
COc1ccc(-c2nc(-c3ccc(NC(=O)c4ccc(Br)o4)cc3)no2)cc1OC | 14.8% (active)
Cc1cc(/C=C2/C(=N)N3C=CSC3=NC2=O)c(C)n1-c1ccc(Cl)cc1 | -1.56% (inactive)
CCc1c(C(=O)N2CCN(c3cccc(Cl)c3)CC2)[nH]c(C)c1C(C)=O | 20.1% (active)
O=C(c1ccccc1)N1N=C(c2ccccc2)CC1(O)C(F)(F)C(F)(F)F (stereo not given) | 4.17% (inactive)
COc1cc(C2CC(=O)N3CN(C4CCCCC4)CSC3=C2C#N)cc(OC)c1OC (stereo not given) | -2.01% (inactive)
Cc1cc2c(cc1C)C(c1cc([N+](=O)[O-])ccc1Cl)CC(=O)N2 (stereo not given) | 0.43% (inactive)
CSc1nc2sccn2c(=O)c1C(=O)NCc1ccccc1Oc1ccccc1 | -1.15% (inactive)
O=C(O/C(=C/c1nc2ccccc2n1Cc1cccc2ccccc12)c1ccc(Cl)cc1)c1ccc(Cl)cc1 | -1.84% (inactive)
CC(C)c1onc(C(=O)Nc2cc(Cl)ccc2O)c1[N+](=O)[O-] | -3.34% (inactive)

— PubChem BioAssay AID1508607 (The Scripps Research Institute Molecular Screening Center, 2020)
